# In all, about 69,000 compounds went through this assay and about 1,000 (1.4%) showed an effect of 50% or more. This is one part of a sample in which strong results are shown more often than they occur.
# Tested on: Leishmania donovani
# Assay: Leishmania intramacrophage assay
# Type: functional, organism-based
# Parameters: scale not given: in the data most compounds retested in dose-response had high values
smiles,measurement,setting,value
CC(C)(C)c1ncc2c(n1)CN(c1cc(NCCO)nc(N)n1)C2,Percent Effect,"30.3 µM, […]",34.79%
O=C(C1CC(=O)N(c2n[nH]c3cc(Br)ccc23)C1)N1CCOCC1 (configuration not stated),Percent Effect,"30.3 µM, […]",-3.266%
CC(C)CCNC(=O)c1ccc(Cl)c(NS(C)(=O)=O)c1,Percent Effect,"30.3 µM, […]",6.444%
O=C(Cc1ccsc1)N1C[C@@H]2CN(Cc3ccoc3)CCO[C@@H]2C1.O=C(O)C(F)(F)F,Percent Effect,"30 µM, 30.03 µM",9.64%
COc1ccc(OCCN(C)C(=O)c2ccc(OC)cc2O)cc1,Percent Effect,"30.3 µM, […]",55.32%
COCCCNC(=O)CN(C)C(=O)c1ccc(OC)cc1O,Percent Effect,30 µM,24.99%
COCCN(C)C(=O)c1ccc(OC)cc1O,Percent Effect,"30 µM, 30.03 µM",-17.55%
CCN(C)C(=O)CN1CCC(c2cc(N3CCOCC3)nc(C)n2)CC1,Percent Effect,"30.3 µM, […]",-1.668%
Nc1nccc(N2CCC(c3cc(Cc4ccccc4)n[nH]3)CC2)n1,Percent Effect,"30.3 µM, […]",63.85%
NC(=O)NCCC(=O)N1CCC(c2cc(Cc3ccccc3)n[nH]2)CC1,Percent Effect,"30.3 µM, […]",-20.51%
Cc1ccc(N2CCC(c3cc(Cc4ccccc4)n[nH]3)CC2)nn1,Percent Effect,"30.3 µM, […]",15.09%
Cc1cc(CN2CCC(c3cc(Cc4ccccc4)n[nH]3)CC2)[nH]n1,Percent Effect,"30.3 µM, […]",26.02%
Nc1cc(N2CCC(c3cc(Cc4ccccc4)n[nH]3)CC2)ccn1,Percent Effect,"30.3 µM, […]",96.12%
Nc1nc(O)cc(N2CCC(c3cc(Cc4ccccc4)n[nH]3)CC2)n1,Percent Effect,"30.3 µM, […]",4.937%
COc1ccc(CN2CCCCC2c2n[nH]cc2-c2cc(C)no2)cc1.Cl (configuration not stated),Percent Effect,"30.3 µM, […]",-16.67%
CCn1ncc2c1CCCC2NCc1cc(OC)cc(OC)c1 (configuration not stated),Percent Effect,30 µM,1.972%
Cc1cc(CNC(=O)NCCOc2ccc(F)c(F)c2)on1,Percent Effect,"30.3 µM, […]",0.6606%
CC1(C(=O)NCc2cccnc2Oc2ccc(F)c(F)c2)CCCNC1 (configuration not stated),Percent Effect,"30.3 µM, […]",-16.47%
Cc1nc(C2(O)CCCNCC2)sc1CCOc1ccc(F)cc1.Cl (configuration not stated),Percent Effect,"30.3 µM, […]",8.294%
Cc1nccc(CNC(=O)NCCOc2ccc(F)c(F)c2)n1,Percent Effect,"30 µM, 30.03 µM",3.237%
Cc1nc(C2(O)CCCNCC2)sc1CCOc1ccc(F)c(F)c1.Cl (configuration not stated),Percent Effect,"30.3 µM, […]",85.82%
CC(=O)NCc1nnn2c1CN(c1ncc(C)cn1)CCC2,Percent Effect,"30.3 µM, […]",22.68%
O=C(NC[C@]12COC[C@H]1CN(Cc1nccs1)C2)c1cscn1.O=C(O)C(F)(F)F,Percent Effect,"30.3 µM, […]",14.84%
Cc1cnc(C)c(N2CCCC(C/C=C/c3ccccc3)(C(=O)O)C2)n1 (configuration not stated),Percent Effect,"30.3 µM, […]",12.4%
O=C(O)C(F)(F)F.O=C(c1cccc(Cl)c1)N1CC[C@H]2[C@H]1CCN2CC1CC1,Percent Effect,"30.3 µM, […]",23.02%
Cc1ccccc1CCC1CCCN(C(=O)Cc2cc(=O)[nH]c(N)n2)C1 (configuration not stated),Percent Effect,"30.3 µM, […]",-48.51%
CCc1nc2c(NCC3COc4cc(OC)ccc4C3)ncnc2o1 (configuration not stated),Percent Effect,"30.3 µM, […]",60.09%
CN(C(=O)c1ccc(OCC(F)F)nc1)c1ccc2c(c1)CCO2,Percent Effect,"30.3 µM, […]",3.527%
COc1ccc(CC(=O)N2CCC(c3n[nH]c(C4CC4)n3)CC2)cc1,Percent Effect,"30.3 µM, […]",20.62%
COc1cccc2c1OCC(CNc1cc(N)nc(SC)n1)C2 (configuration not stated),Percent Effect,"30.3 µM, […]",21.08%
CCn1c(N)nc2cc(C(=O)NCCc3ccccc3C)cnc21,Percent Effect,"30 µM, 30.03 µM",29.75%
Cc1cc(N2CCC(N(C)C(=O)c3ccc(C#N)cc3)CC2)nc(C)n1,Percent Effect,"30.3 µM, […]",14.71%
COc1ccc(C)cc1NC(=O)Nc1cnc(N2CCN(C)CC2)nc1,Percent Effect,"30 µM, 30.03 µM",50.02%
O=C(O)C(F)(F)F.O=C(O)C(F)(F)F.O=C1NC2(CCN(Cc3cccs3)CC2)CC1c1ccncc1 (configuration not stated),Percent Effect,"30.3 µM, […]",15.69%
CC(C)[C@H]1CN(CCCO)C[C@@H]1NC(=O)CCC(F)(F)F,Percent Effect,"30.3 µM, […]",-10.59%
Cn1ccc(NC(=O)Cc2ccccc2F)n1,Percent Effect,"30.3 µM, […]",-10.05%
Cn1cncc1CN1CCCC1c1cncc(Oc2ccc(F)cc2)n1 (configuration not stated),Percent Effect,"30.3 µM, […]",23.83%
Cc1nc(COC(=O)c2cccc3c2OCCO3)no1,Percent Effect,"30.3 µM, […]",59.03%
c1nc2c(c(NC3COC4(CCCC4)C3)n1)CCNCC2 (configuration not stated),Percent Effect,"30.3 µM, […]",-7.058%
O=C(O)C(F)(F)F.O=C(c1ncccn1)N1CCC[C@]2(C[C@@H](Oc3ncccc3F)CO2)C1,Percent Effect,"30.3 µM, […]",-9.266%
CN(Cc1ccccn1)C(=O)[C@H]1CO[C@H]2CCN(CC3CC3)C[C@H]2C1.O=C(O)C(F)(F)F.O=C(O)C(F)(F)F,Percent Effect,"30.3 µM, […]",67.47%
COc1ncccc1C(=O)N1CCC(c2nc3c(C)cccc3[nH]2)CC1,Percent Effect,"30.3 µM, […]",-25.37%
Cn1cc(CN2CCC[C@]3(C[C@@H](Oc4ncccc4F)CO3)C2)cn1.O=C(O)C(F)(F)F.O=C(O)C(F)(F)F,Percent Effect,"30.3 µM, […]",62.31%
Cc1noc(C)c1CN(C)Cn1c(=O)n(C)c2ccccc21,Percent Effect,"30.3 µM, […]",5.674%
CCc1nc(C2CCCN2Cc2nc(CCOC)no2)no1 (configuration not stated),Percent Effect,"30 µM, 30.03 µM",14.38%
CC(C)Nc1cccc(C(=O)NCC(O)c2cccc(F)c2)c1 (configuration not stated),Percent Effect,"30.3 µM, […]",8.412%
CCNC(=O)[C@@H]1C[C@H](N)CN1Cc1ccc(-c2cc[nH]n2)o1,Percent Effect,"30.3 µM, […]",11.56%
Fc1cccc(Nc2nc(N3CCCC3)nc3c2CNCC3)c1,Percent Effect,"30.3 µM, […]",99.78%
Cc1cc(C)n(CC2CCCN2CC(=O)N(C)Cc2ccc(C)o2)n1 (configuration not stated),Percent Effect,"30.3 µM, […]",94.04%
CCOc1ccc(C(=O)CCC(=O)N(C)Cc2noc(C)n2)cc1C,Percent Effect,"30.3 µM, […]",4.933%
COc1ccc(C)cc1NC(=O)Nc1cnc(N2CCCC2)nc1,Percent Effect,"30.3 µM, […]",-0.2164%
Cc1nnc([C@@]23CCO[C@@H]2CCN(S(C)(=O)=O)C3)o1,Percent Effect,"30.3 µM, […]",-7.004%
Cc1ccccc1OCn1ccc(C(=O)NCCN2CCOCC2)n1,Percent Effect,"30.3 µM, […]",-13.65%
CCn1ccnc1CN(C)c1cc(C2CCCNC2)nc(C)n1 (configuration not stated),Percent Effect,"30.3 µM, […]",-6.202%
CCc1nc2n(n1)CCCC2NC(=O)Nc1cc(OC)ccc1C (configuration not stated),Percent Effect,"30.3 µM, […]",6.976%
COCCC1(CNC(=O)NCC2CN(C)CCN2C)CCC1 (configuration not stated),Percent Effect,"30.3 µM, […]",8.791%
COC(=O)CCc1c(C)nn(-c2nc(C)cc(=O)[nH]2)c1C,Percent Effect,"30 µM, 30.03 µM",-18.05%
O=C(Cc1cccs1)NC1CCN(c2cccc(F)c2)CC1,Percent Effect,"30 µM, 30.03 µM",26.53%
COc1ccccc1C1(CNc2snc(Cl)c2C#N)CCCC1,Percent Effect,"30.3 µM, […]",7.398%
COc1cccc(-c2cccc(N3CCC(N[C@@H]4CCOC4)CC3)c2)c1,Percent Effect,"30.3 µM, […]",96%
CCOC(=O)CNC(=O)c1cc2n(n1)CCCO2,Percent Effect,"30.3 µM, […]",10.49%
CCn1cc(-c2cc(-c3ccn(C)c3)nc(N)c2C#N)cc1C#N,Percent Effect,"30.3 µM, […]",62.07%
CCc1ccc(-c2cc(C(F)(F)F)nc(N3CCC(N)CC3)n2)cc1,Percent Effect,"30.3 µM, […]",44.83%
CC(C)CN(Cc1ccsc1)C(=O)CCCn1cncn1,Percent Effect,"30.3 µM, […]",40.23%
Cc1ccc(OCC2CCCN(c3cc(C(N)=O)ccn3)C2)cc1 (configuration not stated),Percent Effect,"30.3 µM, […]",60.08%
CCc1nccn1-c1cccc(C2CCCN2)n1.Cl.Cl (configuration not stated),Percent Effect,"30.3 µM, […]",6.16%
CN1CCOC(CNCC(=O)NCCC2=CCCCC2)C1 (configuration not stated),Percent Effect,"30.3 µM, […]",0.5751%
CC(Cc1cncs1)Nc1ncnc2cccc(F)c12 (configuration not stated),Percent Effect,"30.3 µM, […]",50.92%
COCC1c2c(cnn2C)CCN1C(=O)c1cscn1.O=C(O)C(F)(F)F (configuration not stated),Percent Effect,"30.3 µM, […]",23.63%
CC1(C)Cc2c(cnn2-c2ccccc2)C(NC2CCSCC2)C1 (configuration not stated),Percent Effect,"30.3 µM, […]",17.91%
COc1ccc(C)cc1NC(=O)Nc1cnc(N2CCOCC2)nc1,Percent Effect,"30.3 µM, […]",-26.13%
COc1ccc2nnc(C(=O)NC3CCCC3)nc2c1,Percent Effect,"30.3 µM, […]",8.289%
CCCS(=O)(=O)N1CCC2(CC1)CN(c1ccccn1)CCO2.O=C(O)C(F)(F)F,Percent Effect,"30 µM, 30.03 µM",10.12%
CS(=O)(=O)Cc1ccccc1NCc1cc(Cl)ccc1Cl,Percent Effect,"30.3 µM, […]",50.41%
CS(=O)(=O)Cc1ccc(Cl)cc1NCc1cccc(F)c1F,Percent Effect,"30.3 µM, […]",15.72%
CS(=O)(=O)Cc1ccc(Cl)cc1NCc1ccccc1F,Percent Effect,"30.3 µM, […]",17.75%
CC(O)CN1CCN(C(=O)c2ccc(N(C)C)nc2)CC1 (configuration not stated),Percent Effect,"30 µM, 30.03 µM",21.97%
Cn1ncc(C(=O)N2CCCC(n3cccn3)C2)c1C1CC1 (configuration not stated),Percent Effect,"30 µM, 30.03 µM",-6.982%
CCN(C(=O)Nc1cccnc1OC)C1CC1,Percent Effect,"30 µM, 30.03 µM",22.39%
COc1ncccc1NC(=O)N(Cc1ccco1)C1CC1,Percent Effect,30 µM,6.992%
COc1ncccc1NC(=O)N(Cc1ccc(C)o1)C1CC1,Percent Effect,"30 µM, 30.03 µM",53.3%
O=C1CCc2cc(OCCN3CCc4cncnc4C3)ccc2N1,Percent Effect,"30.3 µM, […]",41.19%
CS(=O)(=O)N1CCO[C@@H]2CN(C(=O)N3CCOCC3)CC[C@@H]2C1,Percent Effect,"30.3 µM, […]",41.23%
CCc1nn(C)c(Cl)c1CN1C[C@@H](NC(=O)N(C)C)[C@H](C(C)C)C1,Percent Effect,"30.3 µM, […]",11.23%
Cc1ccc(C)c(CSc2nnc([C@@H](N)C(C)C)o2)c1.Cl,Percent Effect,"30.3 µM, […]",-10.46%
CCOCC1CN(C(=O)c2cscn2)Cc2cn(C)nc21.O=C(O)C(F)(F)F (configuration not stated),Percent Effect,"30.3 µM, […]",-0.7565%
CS(=O)(=O)N1CCO[C@@H]2CN(C(=O)N3CCCC3)CC[C@@H]2C1,Percent Effect,"30.3 µM, […]",57.39%
O=C(C1CCCO1)N1CCC2(CC1)COCCN(Cc1ccncc1)C2.O=C(O)C(F)(F)F.O=C(O)C(F)(F)F (configuration not stated),Percent Effect,"30.3 µM, […]",14.9%
Cc1ccc2c(n1)N(CCN(C)C)CCN(C(=O)c1ccc[nH]1)C2.O=C(O)C(F)(F)F.O=C(O)C(F)(F)F,Percent Effect,"30 µM, 30.03 µM",20.64%
CCC(CNC(=O)c1nc(=O)[nH][nH]1)Oc1cccc(C(F)(F)F)c1 (configuration not stated),Percent Effect,"30.3 µM, […]",11.69%
CCc1cc(N2CCC(NCCc3ccc(C)o3)CC2)nc(C)n1,Percent Effect,"30.3 µM, […]",9.521%
CN1CCCN(C(=O)c2nc3sccn3c2-c2ncc[nH]2)CC1,Percent Effect,"30.3 µM, […]",0.9103%
Cc1ccc(-n2cnc(Cl)c2CO)cc1,Percent Effect,"30.3 µM, […]",12.87%
Cc1nnc([C@@]23CCO[C@@H]2CCN(S(=O)(=O)c2cccnc2)C3)o1,Percent Effect,"30.3 µM, […]",17.24%
CN1CCN(c2ncc3c(=O)n(-c4cccc(F)c4)c(=O)[nH]c3n2)CC1,Percent Effect,"30 µM, 30.03 µM",19.86%
CO[C@H]1CCN(C(=O)c2cc(C)on2)C[C@@H]1Cc1ccccc1,Percent Effect,"30.3 µM, […]",-10.42%
c1ccc(Oc2cccc(OC34CCCN(CC3)C4)c2)cc1 (configuration not stated),Percent Effect,"30.3 µM, […]",65.6%
CCO[C@H]1CO[C@@]2(CCCN(Cc3nc(C)cs3)C2)C1.O=C(O)C(F)(F)F,Percent Effect,"30 µM, 30.03 µM",20.53%
c1ccc(Cn2cc(CNc3ncnc4c3CCNCC4)cn2)cc1,Percent Effect,"30.3 µM, […]",13.57%
O=C1CCCc2[nH]c(=O)c(C(=O)N3CCc4ccccc4C3)cc21,Percent Effect,"30.3 µM, […]",0.8668%
COCc1noc(CCNc2ncnc3c2CCNCC3)n1,Percent Effect,"30.3 µM, […]",2.148%
O=C1CCCN1CCCN1CCCCC1Cn1cncn1 (configuration not stated),Percent Effect,"30.3 µM, […]",26.96%
